Screening data from PubChem BioAssay.
mHTT CaM bind – disrupts binding of mutant huntingtin to calmodulin; AlphaScreen His-mHTT/GST-CaM binding, luminescence; inhibition, % at 15 µM; 190,000 tested, 3.6% active; AID 1671202;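 also: 0% = both proteins with DMSO and 100% = one protein alone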
Target sequence (P42858 whole entry, looked up, stated change not applied): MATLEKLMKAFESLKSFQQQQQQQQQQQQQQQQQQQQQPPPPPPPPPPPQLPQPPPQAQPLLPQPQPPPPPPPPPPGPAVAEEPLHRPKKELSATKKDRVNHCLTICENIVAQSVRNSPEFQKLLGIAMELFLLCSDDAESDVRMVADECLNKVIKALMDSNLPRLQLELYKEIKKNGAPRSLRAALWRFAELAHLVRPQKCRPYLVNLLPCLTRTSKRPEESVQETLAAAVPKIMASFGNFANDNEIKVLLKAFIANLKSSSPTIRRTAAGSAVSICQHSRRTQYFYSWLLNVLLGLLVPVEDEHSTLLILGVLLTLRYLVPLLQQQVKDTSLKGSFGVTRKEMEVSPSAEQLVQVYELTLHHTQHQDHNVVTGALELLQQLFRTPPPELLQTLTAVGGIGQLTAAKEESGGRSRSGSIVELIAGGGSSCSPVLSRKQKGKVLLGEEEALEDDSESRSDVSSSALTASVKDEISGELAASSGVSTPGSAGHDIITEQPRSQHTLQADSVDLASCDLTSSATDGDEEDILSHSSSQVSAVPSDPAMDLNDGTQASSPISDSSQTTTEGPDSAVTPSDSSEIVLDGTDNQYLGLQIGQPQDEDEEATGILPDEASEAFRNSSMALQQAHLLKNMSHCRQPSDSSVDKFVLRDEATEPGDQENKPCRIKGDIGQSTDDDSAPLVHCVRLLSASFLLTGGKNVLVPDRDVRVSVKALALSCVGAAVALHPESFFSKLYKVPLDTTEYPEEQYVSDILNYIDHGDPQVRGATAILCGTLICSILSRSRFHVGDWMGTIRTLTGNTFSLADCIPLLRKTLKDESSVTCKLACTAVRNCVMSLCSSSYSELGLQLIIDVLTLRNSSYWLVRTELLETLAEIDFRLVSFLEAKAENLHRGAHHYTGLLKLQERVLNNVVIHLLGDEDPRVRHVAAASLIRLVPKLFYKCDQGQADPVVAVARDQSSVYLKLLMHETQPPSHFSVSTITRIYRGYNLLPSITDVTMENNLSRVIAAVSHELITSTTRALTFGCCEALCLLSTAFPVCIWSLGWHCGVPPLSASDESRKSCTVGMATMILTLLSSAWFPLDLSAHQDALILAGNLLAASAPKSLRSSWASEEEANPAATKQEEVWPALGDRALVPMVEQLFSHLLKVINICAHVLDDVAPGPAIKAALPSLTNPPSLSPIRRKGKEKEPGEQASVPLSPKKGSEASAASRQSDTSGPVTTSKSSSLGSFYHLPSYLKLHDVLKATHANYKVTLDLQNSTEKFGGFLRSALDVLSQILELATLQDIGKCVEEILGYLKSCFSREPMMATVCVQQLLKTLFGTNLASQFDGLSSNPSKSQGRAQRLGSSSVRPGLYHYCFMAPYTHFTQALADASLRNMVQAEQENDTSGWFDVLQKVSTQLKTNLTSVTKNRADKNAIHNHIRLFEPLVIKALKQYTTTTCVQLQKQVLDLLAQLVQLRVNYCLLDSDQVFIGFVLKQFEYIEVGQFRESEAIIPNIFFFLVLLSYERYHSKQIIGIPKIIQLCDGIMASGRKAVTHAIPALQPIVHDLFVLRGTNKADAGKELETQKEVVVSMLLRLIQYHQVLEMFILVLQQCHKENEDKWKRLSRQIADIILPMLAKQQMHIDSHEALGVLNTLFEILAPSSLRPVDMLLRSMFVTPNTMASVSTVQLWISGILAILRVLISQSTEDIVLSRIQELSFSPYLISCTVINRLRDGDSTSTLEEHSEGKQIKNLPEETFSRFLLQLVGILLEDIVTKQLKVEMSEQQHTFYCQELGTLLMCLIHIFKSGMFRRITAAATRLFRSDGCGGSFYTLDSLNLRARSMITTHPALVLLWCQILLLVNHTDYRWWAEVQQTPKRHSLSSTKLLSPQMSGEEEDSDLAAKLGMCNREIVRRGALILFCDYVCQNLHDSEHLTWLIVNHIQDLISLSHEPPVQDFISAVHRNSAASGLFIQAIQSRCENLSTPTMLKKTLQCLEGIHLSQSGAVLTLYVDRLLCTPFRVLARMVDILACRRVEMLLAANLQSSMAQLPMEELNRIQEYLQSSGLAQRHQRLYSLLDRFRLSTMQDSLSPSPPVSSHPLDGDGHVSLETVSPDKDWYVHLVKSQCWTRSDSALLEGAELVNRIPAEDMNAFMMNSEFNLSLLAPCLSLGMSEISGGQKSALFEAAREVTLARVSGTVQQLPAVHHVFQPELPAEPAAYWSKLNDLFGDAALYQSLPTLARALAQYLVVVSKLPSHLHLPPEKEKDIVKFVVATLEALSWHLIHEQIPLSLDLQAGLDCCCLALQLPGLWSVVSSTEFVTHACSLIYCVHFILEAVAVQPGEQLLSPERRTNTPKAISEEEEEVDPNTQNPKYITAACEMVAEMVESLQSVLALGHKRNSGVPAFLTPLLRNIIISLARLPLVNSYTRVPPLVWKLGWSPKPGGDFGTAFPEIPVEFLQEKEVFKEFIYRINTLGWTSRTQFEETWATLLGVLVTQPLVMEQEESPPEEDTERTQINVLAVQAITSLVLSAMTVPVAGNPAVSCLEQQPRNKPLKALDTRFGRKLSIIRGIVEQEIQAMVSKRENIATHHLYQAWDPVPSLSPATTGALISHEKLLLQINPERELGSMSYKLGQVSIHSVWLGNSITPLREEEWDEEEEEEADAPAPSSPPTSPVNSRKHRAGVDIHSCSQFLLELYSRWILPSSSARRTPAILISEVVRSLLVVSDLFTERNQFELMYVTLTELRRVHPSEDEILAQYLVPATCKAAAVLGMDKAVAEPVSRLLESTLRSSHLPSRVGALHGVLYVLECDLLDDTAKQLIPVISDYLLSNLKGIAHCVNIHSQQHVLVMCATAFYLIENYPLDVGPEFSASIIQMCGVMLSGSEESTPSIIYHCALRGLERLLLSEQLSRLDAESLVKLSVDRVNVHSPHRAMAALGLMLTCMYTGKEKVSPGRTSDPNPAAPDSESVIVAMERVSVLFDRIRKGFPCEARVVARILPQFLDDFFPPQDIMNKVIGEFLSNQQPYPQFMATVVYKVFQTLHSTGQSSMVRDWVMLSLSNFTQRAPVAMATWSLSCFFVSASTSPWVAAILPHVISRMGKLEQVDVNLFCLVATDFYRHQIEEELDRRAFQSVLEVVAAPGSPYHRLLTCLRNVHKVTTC
Pf apPOL block – Pf-apPOL DNA polymerase inhibition; Recombinant Pf-apPOL, molecular beacon fluorescence, 1.5 h; inhibition, % at 10 µM; 210,000 tested, 0.25% active
Starred values were filed as active, the others as inactive; · = no result shown. The full list was thinned out, with hits kept by preference. Rule as the data show it: active = inhibition above about 50%; inactive = the rest.

SMILES | mHTT CaM bind | Pf apPOL block
CNC(=O)N1CCc2[nH]cnc2C1c1ccncc1 (centres undefined) | -5 | -2
Cc1ccc(CN2C(=O)CCc3c(C)nc(-c4ccncc4)nc32)o1 | 71* | 9
O=C(NCCC1=CCCCC1)c1cc(N2C(=O)CCS2(=O)=O)ccc1Cl | -11 | -3
O=C1Nc2ccc(Br)cc2/C1=C/c1ccco1 | 72* | -5
Cc1ccc(C)n1CCN1CCN(CC(=O)c2ccc3c(c2)OCO3)CC1 | 15 | -2
O=C(Nc1nccs1)c1ccc(NC(=O)c2ccccc2[N+](=O)[O-])cc1 | 13 | -3
COc1ncnc2c1sc1nc(N3CCOCC3)c3c(c12)CCCC3 | -4 | -3
CCNC(=O)c1sc2cnccc2c1-n1cccc1 | -4 | -4
O=c1cc(-c2ccccc2)c2ccc(O)c(CN3CCOCC3)c2o1 | -10 | 2
Cc1cccc(N2CCN(C(=O)c3ccc(SCc4cccnc4)c([N+](=O)[O-])c3)CC2C)c1 (centres undefined) | 98* | -4
Cc1ccc(CNC(=O)C2CCCN(C(=O)c3cccc(C(F)(F)F)c3)C2)cc1 (centres undefined) | 32 | 11
Cn1c(=O)c([N+](=O)[O-])c(N2CCCCCC2)c2ccccc21 | 20 | 1
Cc1nnc2sc(SCC(=O)Nc3cccc(C(F)(F)F)c3)nn2c1=O | 99* | 0
Oc1ccc2ccccc2c1SSc1c(O)ccc2ccccc12 | 100* | 0
COc1ccc(C2Oc3ccccc3C3=C2C(c2cccs2)n2ncnc2N3)cc1OC (centres undefined) | 56* | -5
COc1ccc(O)c(C(=O)CC(=O)c2ccccc2)c1 | 50* | 2
O=C(NC(Nc1ccc([N+](=O)[O-])cc1)C(Cl)(Cl)Cl)c1cccc(Cl)c1 (centres undefined) | 100* | 0
COc1ccc(C=Nc2ccc3oc(=O)ccc3c2)cc1 | -5 | -2
Cc1ccc(S(=O)(=O)N(/C=C2\Sc3ccccc3C2=O)c2ccc([N+](=O)[O-])cc2)cc1 | 60* | -2
Brc1cccc(C=Nc2ccc(N3CCOCC3)cc2)c1 | 14 | 0
COc1ccc(C(C[N+](=O)[O-])c2c(C)[nH]c3ccccc23)cc1OC (centres undefined) | 50 | -7
Cc1nn(-c2nc3ccccc3[nH]2)c2c1C(=O)CC(c1ccc(F)cc1)C2 (centres undefined) | 11 | -14
Cc1cc(OCC(=O)N2CCCCC2CCN2CCCC2)ccc1Cl (centres undefined) | 14 | -10
O=C(Cc1cccs1)N1CCCC(c2ccnc(Nc3ccc(F)cc3)n2)C1 (centres undefined) | 53* | -2
COc1cccc(C2N(c3ccc(Cl)c(Cl)c3)C(=O)C3CCCN32)c1 (centres undefined) | 99* | -4
SMILES | mHTT CaM bind | Pf apPOL block
Cc1nc2ccccc2nc(C)c1=NOCc1ccc(F)cc1 | -11 | -2
NCCSc1nc2ccccc2s1 | 10 | 7
CCCCN1C(=O)S/C(=C\c2cc(C)n(C)c2C)C1=O | 1 | -6
O=C(c1csc(-c2ccncc2)n1)N1CCN(c2cccc(C(F)(F)F)c2)CC1 | 63* | 2
Cc1ccccc1Nc1nccc(C2CCCN(C(=O)Cc3cccs3)C2)n1 (centres undefined) | 10 | -3
COc1cccc(-c2noc(C3CCCN3C(=O)Nc3cccc(Cl)c3)n2)c1 (centres undefined) | -8 | -2
COc1ccccc1NC(=O)c1ccc(F)cc1 | -6 | -2
COc1ccc(CCNC(=O)CCc2c(C)[nH]c(=O)n(C)c2=O)cc1OC | -6 | -2
CN1/C(=C/C(=O)c2ccc(I)cc2)Sc2cc3c(cc21)OCO3 | -1 | -4
Cc1cc(-c2cc(Cl)ccc2O)n[nH]1 | 6 | -4
Cc1sc2c(=O)n(C3CCCCC3)cnc2c1C(=O)NCc1ccccc1F | 1 | -4
COc1ccc(C2CCCN2C(=O)Nc2ccccc2)cc1 (centres undefined) | -8 | 3
CC(C)C[C@@H](COCc1cccc(Cl)c1)N1CCN(C(=O)c2ccc(C(F)(F)F)cc2)CCC1=O | 99* | -4
Cc1ccc(N(C)S(=O)(=O)c2ccc3[nH]cc(C(=O)N4CCCCCC4)c(=O)c3c2)cc1C | 58* | -7
COc1ccc(NC(=O)C2CCN(c3nnc(-c4ccc(C)cc4)o3)CC2)cc1OC | -4 | -4
Cc1ccc2c(c1)C(c1ccccc1)N(C(=O)c1ccc([N+](=O)[O-])cc1)CC(=O)N2 (centres undefined) | 22 | -3
Fc1ccccc1Nc1ncc2c(n1)CCN(Cc1ccc3c(c1)OCCO3)C2 | 19 | -4
COc1cccc(CNC(=O)N2CCC3(C2)NCc2ccccc2NC3=NC(C)(C)C)c1 (centres undefined) | 33 | -8
Cc1ccc2ncn(C3CCN(C(=O)C(C)Oc4ccccc4)CC3)c2c1 (centres undefined) | 9 | -4
O=[N+]([O-])c1c(C(Cl)Cl)nn(-c2ccccc2)c1N1CCCC1 | 54* | -1
